# Screens: PubChem, National Center for Advancing Translational Sciences (NCATS)
# Shown are actives, neighbours in structure and some others; about 19% of the full set was active somewhere.
# DT40 TDP1 no CPT = qHTS for Inhibitors of human tyrosyl-DNA phosphodiesterase 1 (TDP1): qHTS in cells in absence of CPT | Potency, µM (doses to about 46.2 µM), for inactives: at the highest dose activity change, negative = growth inhibition, actives largely listed as inhibitors | 420,000 compounds, 15% hits | AID 686978, 2013 | DT40 Tdp1-/- hTDP1 cells, no CPT, ATP luminescence, 48 h; further: potency means the concentration at half of the fitted maximal effect; nearly all actives have a fitted effect of over 55% in size
#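 Cells were dispensed at 400 per well, compounds added by pin tool, plates incubated ≥48 hr at 37 °C, then CellTiter-Glo added for 30 min at room temperature before luminescence reading. Line: DT40 Tdp1-/- complemented with hTDP1; camptothecin omitted.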
# HT1080NT lethal = kills 2HG-producing HT-1080-NT fibrosarcoma cells. HT-1080-NT fibrosarcoma viability, CellTiter-Glo ATP luminescence, 48 h. Potency, µM (highest dose often 46.1 µM), inactives show at the highest dose activity, negative = less viability, usual class: cytotoxic. 360,000 compounds, 1.6% hits;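 further: NT is the 2HG producing partner of a matched IDH1 knockdown line; potency means the concentration at half of the fitted maximal effect; 0% = DMSO-treated cells and -100% = media-only wells without cells; nearly all actives have a fitted effect of over 55% in size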
#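 Toxicity toward the 2HG-producing NT line was scored as %Activity, normalised to DMSO and no-cell wells, from CellTiter-Glo luminescence after 48 hours' treatment.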
# ELG1 DNA repair = blocks ELG1-dependent DNA repair in HEK293T cells. 330,000 compounds, 2.3% hits. HEK293T ELG1-luciferase reporter, luminescence, 16 h; DNA damage induced by 5-fluorouridine. Potency, µM (highest dose often 46.1 µM), for the others: at the highest dose activity change, negative = inhibition, usual class: inhibitors. AID 504467; further: potency means the concentration at half of the fitted maximal effect; nearly all actives have a fitted effect of over 55% in size
#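 DMSO vehicle served as the neutral condition. Each well held 2,000 cells given 5-fluorouridine plus compound; after 16 hr at 37 °C/5% CO2, ONE-Glo was added and luciferase measured 30 min later.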
# IL-1B inflam inh = inflammasome signaling inhibition, IL-1 beta readout; activity change, % at 57.5 µM; 360,000 compounds, 4.7% hits; THP-1 LPS/ATP IL-1B secretion, AlphaLISA, 16 h; stronger effect = lower value; in the data active means activity change below about -50%; inconclusive means mostly about -30% to -49%
#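 Secreted IL-1B measured by AlphaLISA bead assay after 16 h compound exposure of THP-1 cells; compounds (final up to 57.5 uM) added 1 h before LPS (250 ng/mL) and ATP (1.25 mM) stimulation; lower signal means less secretion.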
# HT1080 IDH1KD tx = kills HT-1080 cells with IDH1 knockdown; HT-1080 IDH1 knockdown viability, ATP luminescence, 48 h; Potency, µM (titrated, usually from 46.1 µM), without a hit: top-dose activity, negative = toxicity, most hits filed as cytotoxic; 360,000 compounds, 2% hits;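 further: potency means the concentration at half of the fitted maximal effect; 0% = DMSO wells and -100% = cell-free medium wells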
#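 % activity derives from luminescence (CellTiter-Glo), normalised to DMSO and no-cell wells. HT-1080-IDH1KD cells, 750/well, had 48 h compound exposure at 37 °C.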
# DT40 TDP1 CPT = DT40-hTDP1 cell growth loss with CPT | chicken DT40 Tdp1-/-;hTDP1 cells + 20 nM CPT, ATP luminescence, 48 h | Potency, µM (doses to about 46.2 µM), without a hit: top-dose activity change, negative = growth inhibition, usual class: inhibitors | 420,000 compounds, 12% hits; further: potency means the concentration at half of the fitted maximal effect; nearly all actives have a fitted effect of over 55% in size
#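 Cell growth measured by CellTiter-Glo luminescence after a minimum 48 h, 37 C compound exposure with 20 nM CPT in Tdp1-knockout DT40 cells stably expressing hTDP1, seeded 400/well; qHTS titration format.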
# * = called active by the depositor; ? = inconclusive; . = no result given. Unless noted, the call rests on the fitted dose curve; in most records, active means well fitted curve in the direction sought with a large enough effect; inconclusive means small, poorly fitted or top-dose-only effect, or another doubt; inactive means no such curve, though single readings can be large; an effect the other way counts as inactive or inconclusive. Unless noted, on the % scale 0 is the no-effect control and ±100 the full control effect.
SMILES,DT40 TDP1 no CPT,HT1080NT lethal,ELG1 DNA repair,IL-1B inflam inh,HT1080 IDH1KD tx,DT40 TDP1 CPT
Cn1ccc2c(-c3cncc4ccccc34)cc3c(c21)C1CCC3C1 (stereo not drawn),18µM*,-18%,.,11,-28%,?
COc1ccccc1-c1nc(C(N)=O)c2[nH]c(=O)n(-c3cccc(C)c3)c2n1,?,-8%,?,-14,-10%,?
O=S(=O)(c1ccc(Br)cc1)N1CCCN(Cc2cccc(F)c2)CC1,?,-1%,-11%,-56*,-1%,-10%
CC(=O)Nc1ccc(NC(=O)c2ccc(CSc3ccccc3)o2)cc1,-27%,10%,?,?,7%,1%
CC(Cc1cccs1)NC(=S)Nc1ccc(Cl)cc1 (stereo not drawn),?,?,2%,-96*,?,?
Cc1cc2ccccn2c1C(=O)Nc1ccc(Cl)cc1,-10%,-7%,?,21,-20%,-14%
Cc1ccc2nc(-c3ccc(C)c(NC(=O)COc4ccccc4Cl)c3)oc2c1,12%,.,.,.,.,-27%
Cc1ccc(C)c(N2CCN(C(=O)C3CCN(c4nnc(N5CCCC5=O)s4)CC3)CC2)c1,?,-4%,15µM*,?,-3%,23µM*
O=C(CNS(=O)(=O)c1ccc(Br)s1)N1CCN(c2ccc(F)cc2)CC1,23µM*,-2%,-5%,-1,-1%,?
Nn1c(SCC(=O)Nc2ccc3c(c2)OCO3)nnc1-c1ccccc1,1%,-2%,15%,-4,0%,-9%
CC(C)CC(=O)NC(Nc1ccccc1F)C(Cl)(Cl)Cl (stereo not drawn),?,-1%,-10%,-6,3%,?
Cc1ccc2c(c1)C(=O)C(=O)N2CC1COc2ccccc2O1 (stereo not drawn),2.3µM*,-2%,8%,-93*,?,2.3µM*
CC(=O)c1cccc(NC(=O)c2nc(-c3ccccc3)n(-c3ccccc3)n2)c1,10µM*,.,.,.,.,21µM*
CC1CN(C(=O)c2cc(Br)c(Br)s2)CC(C)O1 (stereo not drawn),-15%,5%,7%,0,13%,-16%
COc1ccc(/C=N/NC(=O)CCn2cnc(-c3ccccc3)c2-c2ccccc2)cc1OC,6.5µM*,9.2µM*,?,16,8.2µM*,5.2µM*
CC(C)(C)NC(=O)CCN(/N=C/c1ccccc1F)C1=NS(=O)(=O)c2ccccc21,21µM*,1%,?,24,15%,?
COc1ccc(CN2C(=O)C(C)Nc3ncnc(N4CCN(c5ccccn5)CC4)c32)cc1 (stereo not drawn),23µM*,?,5%,-20,-12%,?
COc1cccc(-c2nc(NCc3ccccc3)c3ccccc3n2)c1,16µM*,.,.,.,.,?
CCOc1ccc(N2CC(c3nc4ccccc4n3CCCOc3ccc(OC)cc3)CC2=O)cc1 (stereo not drawn),8.2µM*,.,.,.,.,?
O=C(CCn1ccc2cc(S(=O)(=O)N3CCCC3)ccc21)NCc1cccc(Br)c1,?,.,.,.,.,18µM*
O=C(Nc1ccccc1)C1=C(N2CCOCC2)/C(=C/c2cccnc2)CC1,-13%,5%,8%,-25,0%,-5%
COC(=O)c1c(Cl)c2n3ccccc3c(C)c(-c3ccccc3)c-2c1C(=O)OC,23µM*,-13%,?,-11,-2%,?
O=C1c2ccccc2C(=O)c2cc(S(=O)(=O)Nc3ccccc3)ccc21,21µM*,-1%,-1%,0,-24%,15µM*
COc1ccc(C2(N3CCN(c4cccc(C)c4C)CC3)C(=O)c3ccccc3C2=O)cc1,-3%,.,.,.,.,-1%
O=Nc1c(O)n(Cc2ccc(Cl)c(Cl)c2)c2ccccc12,?,-25%,-8%,-59*,?,?
SMILES,DT40 TDP1 no CPT,HT1080NT lethal,ELG1 DNA repair,IL-1B inflam inh,HT1080 IDH1KD tx,DT40 TDP1 CPT
S=C(Nc1cc(Cl)cc(Cl)c1)NC1CCN(Cc2ccccc2)CC1,6.5µM*,16µM*,-18%,-66*,?,8.2µM*
Cn1cc(S(=O)(=O)N2CCOCC2)cc1C(=O)O,9%,4%,8%,-2,17%,14%
O=C(Nc1ccc(S(=O)(=O)N2CCOCC2)cc1)c1ccco1,?,11%,3%,-9,15%,-1%
COc1ccc(NC(=S)Nc2ccc(OCc3ccccc3)cc2)c(OC)c1,26µM*,-14%,-14%,34,-11%,21µM*
COc1ccc(N(CC(=O)Nc2nc3ccc(C)cc3s2)S(=O)(=O)c2c(C)nn(C)c2C)cc1,?,?,18µM*,9,?,?
COc1ccc(-n2nc(C(=O)N3CCCC(C)C3)c3c4ccccc4n(C)c3c2=O)cc1 (stereo not drawn),?,.,.,.,.,26µM*
Cn1ncc2c(O/N=C(\N)c3ccc(C(F)(F)F)cc3)ncnc21,5.2µM*,21µM*,?,-70*,16µM*,6.5µM*
NC(=O)Cc1ccc(OCc2nn[nH]n2)cc1,12%,3%,.,20,5%,0%
O=S(=O)(Nc1cccc(-c2ccc(N3CCCC3)nn2)c1)c1ccccc1C(F)(F)F,-11%,.,.,.,.,3%
CCOC(=O)c1c(C)c(C(=O)N2CCN(c3ccccc3)CC2)c(C)n1C,-25%,0%,-13%,-69*,-7%,-21%
Cc1cc(-c2ccc(S(=O)(=O)N3CCN(c4ccc(Cl)cc4)CC3)s2)on1,-9%,.,.,.,.,?
O=C(c1ccncc1)N1CCN(S(=O)(=O)c2ccc3ccccc3c2)CC1,-18%,-2%,15%,42,-3%,-17%
Cc1cccc(N(C(=O)c2ccco2)C(C(=O)NC2CCCC2)c2cccnc2)c1C (stereo not drawn),-26%,10%,3%,-10,6%,-10%
Cc1ccccc1NC(=O)CSc1nnc(-c2ccccn2)o1,-2%,-5%,0%,11,-5%,-10%
Cc1ccc(C2=NNC(c3ccc(Cl)cc3)=Nc3ccccc32)o1,12µM*,-14%,-22%,-2,-9%,13µM*
